Screens as filed in PubChem BioAssay.
HP1b binding inh: inhibitors of HP1-beta chromodomain binding to methylated histone tails; Potency, µM (doses to about 114 µM), usual class: inhibitors; AID 540317; AlphaScreen HP1-beta / biotin-H3K9me3 peptide binding; 0.56% of 390,000 active; P83916; also: nearly all actives have a fitted effect of over 70% in size
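HP1-beta protein (50 nM final) preincubated 30 min at room temperature with biotinylated H3(1-18)K9me3 peptide (50 nM) in PBS pH 7.4, 0.01% Tween-20, then compound added for 30 min. AlphaScreen streptavidin donor/nickel chelate acceptor beads (10 ug/mL final), 30 min dark, luminescence read.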
PLK1 PBD inh: inhibitors of human PLK1 polo-box domain binding; Plk1 PBD binding of FITC phosphopeptide, fluorescence polarization; Potency, µM, most hits filed as inhibitors; 2.8% of 360,000 active; AID 720504; also: series mostly up to about 57 µM; nearly all actives have a fitted effect of over 65% in size
G9a block: blocks human histone lysine methyltransferase G9a; Q96KQ7; G9a H3K9 monomethylation, AlphaScreen, 2 h; Potency, µM (series often up to 102 µM), usual class: inhibitors; 8.8% of 350,000 active; AID 504332; also: nearly all actives have a fitted effect of over 75% in size
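G9a (20 nM) was preincubated 15 min with compound, then reacted 2 h at room temperature with 500 nM biotin-H3K9 peptide and 20 µM SAM. Monomethyl-H3K9 detected by AlphaScreen using anti-H3K9me1 antibody.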
BAZ2B inh: inhibitors of human BAZ2B bromodomain. Q9UIF8. AlphaScreen BAZ2B-H3K14Ac peptide displacement. Potency, µM (top dose mostly 114 µM), hits mostly inhibitors. 4.4% of 360,000 active. AID 504333; also: nearly all actives have a fitted effect of over 60% in size
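AlphaScreen displacement of biotin-H3(5-23)K14Ac peptide (50 nM final) from BAZ2B (50 nM final) in PBS pH 7.4, 0.01% Tween-20; complex preformed 30 min RT, then compounds (top 110 uM) 30 min RT, beads 20 min dark.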
JMJD2A Tudor inh: blocks the human JMJD2A Tudor domain. O75164. AlphaScreen JMJD2A-Tudor / H3K4me3 peptide binding. Potency, µM (doses to about 114 µM), most hits filed as inhibitors. 4.4% of 390,000 active; also: nearly all actives have a fitted effect of over 50% in size
12-LOX inh: ALOX12 (human) lipoxygenase inhibition; Potency, µM (highest dose often 108 µM), most hits filed as inhibitors; P18054; purified 12hLO, xylenol orange hydroperoxide absorbance; 1.1% of 580,000 active; AID 1671190
Target sequence (P18054 whole entry, looked up): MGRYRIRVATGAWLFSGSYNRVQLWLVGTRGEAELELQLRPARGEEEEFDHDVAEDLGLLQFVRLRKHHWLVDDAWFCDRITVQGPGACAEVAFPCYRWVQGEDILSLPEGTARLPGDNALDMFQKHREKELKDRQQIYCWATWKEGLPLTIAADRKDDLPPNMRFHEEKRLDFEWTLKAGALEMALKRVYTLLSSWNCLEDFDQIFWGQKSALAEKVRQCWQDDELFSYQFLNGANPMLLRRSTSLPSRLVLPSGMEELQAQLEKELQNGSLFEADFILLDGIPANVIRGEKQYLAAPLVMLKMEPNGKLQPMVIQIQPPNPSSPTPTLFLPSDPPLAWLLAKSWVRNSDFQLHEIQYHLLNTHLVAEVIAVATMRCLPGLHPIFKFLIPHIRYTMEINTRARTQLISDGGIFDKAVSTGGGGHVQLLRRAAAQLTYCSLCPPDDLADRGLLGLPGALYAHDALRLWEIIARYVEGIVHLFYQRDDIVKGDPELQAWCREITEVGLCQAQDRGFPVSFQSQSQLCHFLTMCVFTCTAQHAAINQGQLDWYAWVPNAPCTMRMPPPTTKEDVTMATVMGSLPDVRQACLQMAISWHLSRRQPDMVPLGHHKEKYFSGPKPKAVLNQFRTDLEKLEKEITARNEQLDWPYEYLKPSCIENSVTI
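Hydroperoxide product was detected by ferrous iron/xylenol orange as the 573 to 405 nm absorbance ratio. Arachidonic acid at 40 uM (final) was turned over for 30 min at room temperature by 150 nM human 12hLO, pH 7.0 Hepes buffer, after 15 min compound preincubation.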
Of the large screens only hits and unclear results are named; the others gave an inactive call. Compounds with a hit are over-represented: about 9% of the library has one in this group of screens. Calls follow the shape of the dose curve; as a rule, active = well fitted curve in the direction sought with a large enough effect; inconclusive = small, poorly fitted or top-dose-only effect, or another doubt; inactive = no such curve, though single readings can be large; an effect the other way counts as inactive or inconclusive.

OC[C@H]1OC(Nc2ccc(N=Nc3ccccc3)cc2)[C@@H](O)[C@@H](O)[C@@H]1O (some centres not stated)	BAZ2B inh inconclusive (no result: G9a block)
CC(C)(C)NC(=O)Cn1c(SCC(=O)NC2CC2)nc2ccccc21	none
N#Cc1ccc(-c2ccc(C3Nc4ccccc4C(=O)N3O)o2)cc1 (configuration not stated)	12-LOX inh inconclusive (no result: PLK1 PBD inh)
COc1ccc(CNC(=O)c2sc3nc4n(c(=O)c3c2C)CCCC4)cc1	G9a block 14.1µM, BAZ2B inh 44.7µM, JMJD2A Tudor inh 89.1µM (no result: PLK1 PBD inh)
Cc1ccc(C(=O)CSc2nnc(CNc3nc(-c4ccccc4)cs3)n2C)cc1	G9a block 35µM, BAZ2B inh inconclusive
CCN(CC)CCCN1C(=O)C(=O)/C(=C(/O)c2ccc(C)cc2)C1c1ccccn1 (configuration not stated)	G9a block 14µM, BAZ2B inh inconclusive, JMJD2A Tudor inh 89µM
COc1ccc(C2=NN3C(C2)c2ccccc2OC3c2cccs2)cc1 (configuration not stated)	G9a block 39.8µM, BAZ2B inh inconclusive, 12-LOX inh inconclusive
OCC[C@@H]1C[C@H](O)[C@@H](O)[C@@]2(CCc3ccccc3CO2)O1	G9a block 45µM
COCCN1C(=O)[C@H]2CN(Cc3ccc(F)c(Br)c3)C[C@H]2C1=O	none (no result: HP1b binding inh, PLK1 PBD inh, G9a block, BAZ2B inh, JMJD2A Tudor inh)
COc1cc(NC(=S)NC2CC(C)(C)NC(C)(C)C2)c(OC)cc1Cl	G9a block 50µM
Cc1ccc(OCC(=O)Nc2nc(-c3ccccn3)cs2)c(C)c1	PLK1 PBD inh 24µM, G9a block 40µM (no result: 12-LOX inh)
CN(C)c1cc(N2CCCC(NC(=O)c3cccnc3)C2)ncn1 (configuration not stated)	none (no result: HP1b binding inh, PLK1 PBD inh, G9a block, BAZ2B inh, JMJD2A Tudor inh)
COc1ccccc1C1c2c(ncn(-c3ccccc3)c2=N)Oc2ccc3ccccc3c21 (configuration not stated)	JMJD2A Tudor inh 56µM (no result: HP1b binding inh, PLK1 PBD inh, G9a block, BAZ2B inh, 12-LOX inh)
COc1ccc(N2CC(C(=O)N/N=C/c3cccs3)CC2=O)cc1 (configuration not stated)	PLK1 PBD inh 24µM
c1cncc(CNC2CCCc3ccccc32)c1 (configuration not stated)	G9a block 44.7µM, JMJD2A Tudor inh inconclusive
Cc1c(C)n(Cc2ccccc2)c2ccc(C(=O)N3CCN(c4ccccc4)CC3)cc12	HP1b binding inh inconclusive, G9a block inconclusive, BAZ2B inh inconclusive, JMJD2A Tudor inh 14µM, 12-LOX inh inconclusive (no result: PLK1 PBD inh)
CCN(CC)/C(=N\S(=O)(=O)c1ccc(C)cc1C)c1ccccc1	none (no result: HP1b binding inh, PLK1 PBD inh, G9a block, BAZ2B inh, JMJD2A Tudor inh)
Fc1ccc(NCc2cn3ccccc3n2)cc1	BAZ2B inh 50µM
CC(C)Nc1nc(NC(C)C)nc(N(C)N)n1	BAZ2B inh 3.2µM, JMJD2A Tudor inh 35µM
CCOc1cccc2sc(N(CCN(C)C)C(=O)/C=C/c3cccs3)nc12	BAZ2B inh inconclusive, JMJD2A Tudor inh 45µM (no result: 12-LOX inh)
O=C(N/N=C/c1ccc(Sc2nc3ccccc3s2)c([N+](=O)[O-])c1)c1ccccn1	none
O=C(c1csc2c1CCCC2)N1CCN(c2ccccc2)CC1	G9a block inconclusive
COc1cc2c(cc1NC(=O)C(C)Sc1cccc[n+]1[O-])oc1ccccc12 (configuration not stated)	PLK1 PBD inh inconclusive, G9a block inconclusive
CCOCCOC(=O)c1ccc(NC(=O)c2cc3ccccc3o2)cc1	none (no result: G9a block, BAZ2B inh)
Cc1ccc2nc(NNC(=O)c3ccc4c(c3)OCCO4)sc2c1	G9a block 11µM, BAZ2B inh inconclusive, JMJD2A Tudor inh inconclusive
O=C(NCCc1ccc(F)cc1)N1CCOCC1	PLK1 PBD inh 21.2µM
CC(=O)Nc1ccc(NC(=O)c2ccccc2Nc2ccccc2)cc1	G9a block 50µM
CCc1ccccc1N(C)C(=O)c1cc2c(=O)oc3ccccc3c2s1	none (no result: PLK1 PBD inh)
O=[N+]([O-])c1ccc(OCc2n[nH]c(=S)n2-c2ccccc2)cc1	G9a block 3.55µM, JMJD2A Tudor inh 44.7µM, 12-LOX inh inconclusive
CCOC(=O)C1=C(C)NC(C)=C(C(=O)OCC)C1c1cn(-c2ccccc2)nc1-c1ccco1	none
COc1cccc(Nc2nnc(SCN3C(=O)c4ccccc4C3=O)s2)c1	G9a block inconclusive
Cc1[nH]c2ccccc2c1/C=N/NC(=O)c1cccc(F)c1	none (no result: G9a block)
Cc1cc(OCc2cc(C(=O)N(C)CCCN3CCOCC3)no2)cc(C)c1Cl	PLK1 PBD inh inconclusive, JMJD2A Tudor inh 89µM
CC(=O)c1cccc(NC(=O)c2noc3c2CCc2ccccc2-3)c1	none
C/C=C/c1ccc(OCC(=O)OCC)c(OC)c1	none
O=C1c2ccccc2C(=O)C1c1nccc2ccccc12	none
COC(=O)C(=NNc1c(C)n(C)n(-c2ccccc2)c1=O)C(=O)OC	G9a block inconclusive
COc1cc([N+](=O)[O-])ccc1NC(=S)NC(=O)CC(C)(C)C	HP1b binding inh inconclusive, PLK1 PBD inh 27µM
CC(NCc1ccc(N(C)C)cc1)C1CC2CCC1C2 (configuration not stated)	G9a block 50µM, BAZ2B inh inconclusive, JMJD2A Tudor inh 89µM, 12-LOX inh inconclusive
Cc1cc(C)cc(NC(=O)Cn2nnc(C(=O)NCc3ccc(F)cc3)c2N)c1	PLK1 PBD inh 2.99µM, JMJD2A Tudor inh 10µM
Cc1ccc(NC(=O)/C(=C/c2cccs2)NC(=O)c2ccco2)cc1	none
CC1=NN(C(N)=S)C(=O)C1N=Nc1ccccc1[N+](=O)[O-] (configuration not stated)	PLK1 PBD inh inconclusive (no result: HP1b binding inh, G9a block, BAZ2B inh, JMJD2A Tudor inh)
CCOc1cc(CN2CCCCCC2)ccc1OC	BAZ2B inh inconclusive, JMJD2A Tudor inh 2.2µM, 12-LOX inh inconclusive (no result: G9a block)
O=C(NNC(=O)c1ccccc1Br)c1ccncc1	none
Cn1nnnc1Sc1ncnc2scc(Br)c12	none (no result: PLK1 PBD inh, G9a block, BAZ2B inh)
CC(C)(C)c1ccc(OCC(=O)NN2Cc3ccccc3C2=N)cc1	G9a block 50µM
CCOC(=O)c1cc(OC(=O)c2ccc(C)cc2)n(-c2ccccc2)n1	none (no result: PLK1 PBD inh)
CCOC(=O)C1(C)/C(=N/Nc2cccc(Cl)c2)C(=O)C(=O)N1c1ccccc1 (configuration not stated)	HP1b binding inh inconclusive, PLK1 PBD inh inconclusive, G9a block inconclusive, BAZ2B inh inconclusive, JMJD2A Tudor inh 28µM, 12-LOX inh 22µM
Cc1ccccc1N=Nc1c(O)[nH]c2ccccc12	PLK1 PBD inh inconclusive, JMJD2A Tudor inh inconclusive (no result: G9a block, BAZ2B inh)
